Laboratory results published in PubChem BioAssay (EPA / NIEHS).
Results filed as inconclusive are left out. The source made the active and inactive calls. Rule for the calls: active = hit-call score of the fitted dose curve at least 0.9, where 1 is the maximum; inconclusive = response in the unintended direction; inactive = score below 0.9.

Each molecule was assayed against Retinoic acid receptor RXR-alpha (Homo sapiens) (UniProt P19793) (assay: ATG_RXRa_TRANS: Attagene TRANS-FACTORIAL HepG2 Assay for human Retinoid X Receptor alpha (RXRa) (AID 2283012)).
Sequence of Retinoic acid receptor RXR-alpha (Homo sapiens) (P19793 whole entry, looked up): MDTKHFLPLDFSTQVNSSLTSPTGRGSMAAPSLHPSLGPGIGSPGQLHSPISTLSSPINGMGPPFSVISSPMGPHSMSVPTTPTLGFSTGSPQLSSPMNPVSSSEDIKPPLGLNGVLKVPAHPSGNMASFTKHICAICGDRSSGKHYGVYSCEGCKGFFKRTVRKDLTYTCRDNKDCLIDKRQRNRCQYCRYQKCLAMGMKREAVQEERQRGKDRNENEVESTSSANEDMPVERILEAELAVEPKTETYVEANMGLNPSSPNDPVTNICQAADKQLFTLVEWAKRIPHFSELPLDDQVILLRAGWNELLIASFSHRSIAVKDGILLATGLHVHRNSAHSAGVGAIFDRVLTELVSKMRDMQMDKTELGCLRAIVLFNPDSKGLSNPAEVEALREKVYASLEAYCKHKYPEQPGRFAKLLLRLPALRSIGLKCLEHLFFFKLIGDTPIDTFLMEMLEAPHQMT
Experimental: ATG_TRANS is a cell-based, multiplexed-readout assay that uses HepG2, a human liver cell line, with measurements taken at 24 hours after chemical dosing in a 24-well plate.ATG_RXRa_TRANS is one of 30 assay component(s) measured or calculated from the ATG_TRANS assay. It is designed to make measurements of mRNA induction, a form of inducible reporter, as detected with fluorescence intensity signals by Reverse transcription polymerase chain reaction (RT-PCR) and Capillary electrophoresis technology.Data from the assay component ATG_RXRa_TRANS was analyzed into 1 assay endpoint. This assay endpoint, ATG_RXRa_TRANS, was analyzed in the positive analysis fitting direction relative to DMSO as the negative control and baseline of activity. Using a type of inducible reporter, measures of mRNA for gain-of-signal activity can be used to understand the reporter gene at the transcription factor-level as they relate to the gene RXRA. Furthermore, this assay endpoint can be referred to as a primary readout, because this assay has produced multiple assay endpoints where this one serves a reporter gene function. To generalize the intended target to other relatable targets, this assay endpoint is annotated to the nuclear receptor intended target family, where the subfamily is non-steroidal.
Human liver HepG2 cells are transiently transfected with multiple reporter transcription units (MRTUs) in 6-well plates using FuGene 6 reagent (Roche; 3 ml FuGene/1 mg DNA). The MRTU constructs are regulated by a cis-regulating element (promoter). […] A major difference between the CIS and TRANS system is that in CIS activities of endogenous TFs are measured, whereas the TRANS assay evaluates changes in activities of exogenous, chimeric NR-Gal4 proteins. […] At the end of 24 hour incubation, total RNA was isolated using TriZol reagent (Invitrogen). The isolated RNA is then reverse-transcribed using oligo(dT) primer and Mo-MLV reverse transcriptase (Invitrogen) with DNAse I (Ambion) treatment for 30 min. The one-tenth of the produced cDNA was amplified by PCR using Taq DNA polymerase (Invitrogen) and two reporter sequence-specific primers. The PCR products were fluorescently labeled by primer extension with 6-arboxyfluorescein (6-FAM) 5'-labeled reporter sequence-specific primer (2 min at 95 C, 20 s at 68 C and 10 min at 72 C) and these products were digested with 5U of HpaI (New England Biolabs) for 2h at 37 C. The fragments were purified using Qiaquick PCR columns (Qiagen), analyzed on an ABI 3130xL genetic analyzer (Applied Biosystems) with peak positions identified by using a set of X-rhodamine (ROX)-labeled MapMarker1000 molecular weight standards (BioVentures). The raw capillary electrophoresis data was processed using Attagraph software (Attagene).

Row | Structure (SMILES) | outcome | AC50
1 | Cc1ccc([N+](=O)[O-])c(C)c1 | inactive | –
2 | NCC(F)(F)C(F)(F)C(F)(F)C(F)(F)C(F)(F)C(F)(F)F | inactive | –
3 | CCCCC(CC)COC(=O)c1ccc(N(C)C)cc1 (stereo not given) | inactive | –
4 | C[Si](C)O[Si](C)C | inactive | –
5 | O=C(O)C(F)(F)C(F)(F)C(F)(F)C(=O)O | inactive | –
6 | N#Cc1ccccc1O | inactive | –
7 | CN(C(=O)C(F)(F)C(F)(F)C(F)(F)F)[Si](C)(C)C | inactive | –
8 | O=C1c2ccccc2C(=O)c2c(Cl)cccc21 | inactive | –
9 | O=C(Cl)C(F)(F)C(F)(F)C(F)(F)C(F)(F)C(F)(F)C(F)(F)F | inactive | –
10 | CC(C)OC=O | inactive | –
11 | NC(=O)C(F)(F)C(F)(F)C(F)(F)F | inactive | –
12 | CCCCCCCCn1sc(Cl)c(Cl)c1=O | inactive | –
13 | OCCCCC(F)(F)C(F)(F)C(F)(F)C(F)(F)F | inactive | –
14 | OCCCCl | inactive | –
15 | Nc1c(Br)cc([N+](=O)[O-])cc1Br | inactive | –
16 | CCC(C)CO (stereo not given) | inactive | –
17 | CC(=O)c1ccccc1N | inactive | –
18 | OCCC(O)CO (stereo not given) | inactive | –
19 | NCC(F)(F)C(F)(F)C(F)(F)C(F)(F)C(F)(F)C(F)(F)C(F)(F)C(F)(F)F | inactive | –
20 | CCCCOC(=O)C(C)O (stereo not given) | inactive | –

Row | Structure (SMILES) | outcome | AC50
21 | OCC(F)(F)C(F)(F)C(F)(F)CO | inactive | –
22 | CC(C)(C)c1cc(Cc2cc(C(C)(C)C)c(O)c(C(C)(C)C)c2)cc(C(C)(C)C)c1O | inactive | –
23 | CCCCCCCCCCCCCC[P+](CCCC)(CCCC)CCCC | inactive | –
24 | CC(C)(C)C(=O)C1C(=O)c2ccccc2C1=O | inactive | –
25 | Nc1cc([N+](=O)[O-])cc(Cl)c1O | inactive | –
26 | CC1=CCC(=O)O1 | inactive | –
27 | F[Si-2](F)(F)(F)(F)F | inactive | –
28 | NS(=O)(=O)C(F)(F)C(F)(F)C(F)(F)C(F)(F)C(F)(F)C(F)(F)F | inactive | –
29 | O=C(O)C(F)(F)C(F)(F)C(F)(F)OC(F)(F)F | inactive | –
30 | C=C(C)CCCC | inactive | –
31 | Cc1cc(O)c(C(C)(C)C)cc1C(C)(C)C | – | 7.4 µM (active)
32 | c1ccc(C[P+](c2ccccc2)(c2ccccc2)c2ccccc2)cc1 | inactive | –
33 | CCN=c1cc2oc3cc(NCC)c(C)cc3c(-c3ccccc3C(=O)OCC)c-2cc1C | inactive | –
34 | CCCCOC(=O)[C@H](C)O | inactive | –
35 | N#CCCOCCC#N | inactive | –
36 | O=C(O)C(F)(F)C(F)(F)C(F)(F)C(F)(F)C(F)(F)C(F)(F)C(F)F | inactive | –
37 | CCn1c2ccccc2c2ccccc21 | inactive | –
38 | Cc1cc(C)c(O)c(C(C)(C)C)c1 | inactive | –
39 | O=C(c1ccccc1)c1ccc(Cl)cc1 | inactive | –
40 | CO[Si](CCCOCC1CO1)(OC)OC (stereo not given) | inactive | –
